Most compounds without a hit are left out; they make up all but 1.1% or so of the library.
AmpC inh no detg – AmpC beta-lactamase inhibition without detergent | 330,000 compounds, 0.52% hits | P00811 | Potency, µM (doses to about 57.1 µM), for inactives: at the top dose activity change, negative = inhibition, actives largely listed as inhibitors | AID 485341 | AmpC nitrocefin hydrolysis, absorbance 480 nm, 0.0001% Triton;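 note: potency is the fitted concentration of half-maximal effect; plate controls were no compound for no effect and no enzyme for full effect; nearly all actives have a fitted effect of over 20% in size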
Target sequence (P00811 whole entry, looked up): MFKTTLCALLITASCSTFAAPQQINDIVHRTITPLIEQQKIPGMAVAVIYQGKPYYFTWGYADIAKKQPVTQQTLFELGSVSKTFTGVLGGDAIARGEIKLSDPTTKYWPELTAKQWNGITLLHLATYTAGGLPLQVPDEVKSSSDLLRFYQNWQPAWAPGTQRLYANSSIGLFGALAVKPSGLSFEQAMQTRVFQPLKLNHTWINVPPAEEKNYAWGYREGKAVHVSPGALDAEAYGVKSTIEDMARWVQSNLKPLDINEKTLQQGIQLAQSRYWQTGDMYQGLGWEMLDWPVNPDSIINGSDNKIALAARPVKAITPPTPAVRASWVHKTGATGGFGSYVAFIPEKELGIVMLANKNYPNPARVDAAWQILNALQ
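AmpC (5.3 nM in the dispensed reagent) in 20 mM phosphate pH 7.0 with 0.01% (detergent screen) or 0.0001% Triton X-100 was preincubated with compounds for 15 min at room temperature. Nitrocefin was then added from an 800 uM solution, and hydrolysis was followed at 480 nm.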
AmpC inh detg – inhibitors of E. coli AmpC beta-lactamase with detergent | P00811 | AmpC hydrolysis of nitrocefin, absorbance 480 nm, 0.01% Triton | Potency, µM (highest dose often 114 µM), for the others: at the highest dose activity change, negative = inhibition, hits mostly inhibitors | 370,000 compounds, 0.041% hits;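 note: potency is the fitted concentration of half-maximal effect; 0% = no-compound wells and -100% = no-enzyme wells; nearly all actives have a fitted effect of over 25% in size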
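20 mM phosphate pH 7.0 + 0.01% (detergent screen) or 0.0001% Triton X-100; 5.3 nM AmpC reagent; cpd preinc 15 min RT; nitrocefin (800 uM stock) to start; A480 q20 s × 4 min; Activity was normalised to no-enzyme and no-compound control wells.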
SARS PLpro yeast-1 – SARS-CoV PLP inhibition in yeast; 330,000 compounds, 0.19% hits; S. cerevisiae expressing SARS-CoV PLpro, growth rescue; AID 485353; Potency, µM (highest dose often 32.9 µM), for the others: top-dose activity, positive = growth rescue, actives largely listed as activators; calls by dose curve; note: potency is the fitted concentration of half-maximal effect; 0% is about no effect; nearly all actives have a fitted effect of over 55% in size
FBPA Giardia inh – blocks Giardia fructose-bisphosphate aldolase activity. 290,000 compounds, 0.71% hits. AID 2451. purified Giardia FBPA. A8B2U2. Potency, µM (top dose mostly 59.6 µM), without a hit: at the highest dose activity, negative = inhibition, most hits filed as inhibitors; note: potency is the fitted concentration of half-maximal effect; % is set by controls: 0 for no effect and ±100 for the full control effect; nearly all actives have a fitted effect of over 55% in size
Target sequence (A8B2U2 whole entry, looked up): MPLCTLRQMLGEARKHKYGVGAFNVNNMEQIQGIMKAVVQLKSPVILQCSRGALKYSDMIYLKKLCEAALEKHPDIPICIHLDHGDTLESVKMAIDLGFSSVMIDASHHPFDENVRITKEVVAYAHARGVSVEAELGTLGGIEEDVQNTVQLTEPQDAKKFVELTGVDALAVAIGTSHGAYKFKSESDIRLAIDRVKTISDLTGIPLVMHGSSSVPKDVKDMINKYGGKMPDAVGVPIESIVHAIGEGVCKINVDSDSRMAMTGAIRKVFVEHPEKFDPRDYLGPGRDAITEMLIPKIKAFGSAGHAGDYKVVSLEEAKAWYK
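40 nM FBPA preincubated 10 min at RT with compound (up to 57.5 uM final), then substrate plus GAPDH/TPI/NAD/arsenate coupling and diaphorase/resazurin added. Fluorescence read after 20 min at RT, 525/598 nm.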
SARS PLpro yeast-2 – Inhibits SARS-CoV PLP in yeast, hit validation. shares compounds with SARS PLpro yeast-1. yeast expressing SARS-CoV PLpro, growth phenotype rescue. calls only. 1,000 compounds, 19% hits; call rule not given here
Starred values were filed as active, the others as inactive; [ ] = remark or other dose. Unless noted, calls come from the whole dose curve; as a rule, active = well fitted curve in the direction sought with a large enough effect; inconclusive = small, poorly fitted or top-dose-only effect, or another doubt; inactive = no such curve, though single readings can be large; an effect the other way counts as inactive or inconclusive.

For C/C(=N\NC(=S)NCc1ccccc1)c1cccc(Br)c1 the results were AmpC inh no detg -16.3%[2.29 µM], AmpC inh detg 6.3%, SARS PLpro yeast-1 -2.4% and FBPA Giardia inh 10.7%.
For CCOC(=O)c1ccc(NC(=O)C2COc3ccccc3O2)cc1 (configuration not stated) the results were AmpC inh no detg -25.9%, AmpC inh detg -10.7%, SARS PLpro yeast-1 -8.8% and FBPA Giardia inh 4.7%.
`CCOC(=O)c1cnn(Cc2ccccc2)c1N` gave AmpC inh no detg -15.2%, AmpC inh detg inconclusive, SARS PLpro yeast-1 inconclusive, FBPA Giardia inh 0.0% and SARS PLpro yeast-2 inactive.
Cc1ccc(-c2cn(S(=O)(=O)c3cccc4nsnc34)nc2N)cc1 was read as AmpC inh detg -1.2% and FBPA Giardia inh 0.9%.
`COc1cccc(CN2c3ccc(Br)cc3C(=O)CS2(=O)=O)c1` gave AmpC inh no detg inconclusive, AmpC inh detg 4.3% and SARS PLpro yeast-1 -1.1%.
Screening S=c1[nH]nc(-c2cccc(Cl)c2)n1Cc1ccccc1 returned AmpC inh no detg -19.1%, AmpC inh detg -6.1%, SARS PLpro yeast-1 2.6% and FBPA Giardia inh 0.8%.
CCCCCCC1CC(CSC(=N)N)OC1=O (configuration not stated) was read as AmpC inh no detg -14.9%, AmpC inh detg 0.1%, SARS PLpro yeast-1 -1.7% and FBPA Giardia inh -0.1%.
For CC(OC(=O)c1cccc(-n2cnnn2)c1)C(=O)c1ccccc1 (configuration not stated) the results were AmpC inh no detg inconclusive, AmpC inh detg inconclusive, SARS PLpro yeast-1 inconclusive and SARS PLpro yeast-2 inactive.
COc1cc(NC(=S)N2CCN(CCO)CC2)c(OC)cc1Cl was read as AmpC inh no detg -7.5%, AmpC inh detg -5.3%, SARS PLpro yeast-1 -0.8% and FBPA Giardia inh -2.6%.
Screening CN(C)c1ccc(/C=N\NC(=S)SCN2C(=O)C3CCC(C)(C2=O)C3(C)C)cc1 (configuration not stated) returned AmpC inh no detg -16.8%, AmpC inh detg 1.1%, SARS PLpro yeast-1 12.6µM*, FBPA Giardia inh 3.1% and SARS PLpro yeast-2 active.
For CCOc1ccc2[nH]c(C)c(CN3CCN(CC)CC3)c(=O)c2c1 the results were AmpC inh no detg -20.1%, AmpC inh detg 3.9%, SARS PLpro yeast-1 7.6% and FBPA Giardia inh 7.5%.
For O=S(=O)(c1ccc(OCC(O)CN2CCN(c3ccccc3)CC2)cc1)N1CCOCC1 (configuration not stated) the results were AmpC inh no detg 58.9%, AmpC inh detg -3.2%, SARS PLpro yeast-1 inconclusive, FBPA Giardia inh -1.7% and SARS PLpro yeast-2 inactive.
`COc1cccc(CNc2ccc(S(N)(=O)=O)cc2)c1OC` gave AmpC inh no detg -16.5%, AmpC inh detg inconclusive, SARS PLpro yeast-1 inconclusive, FBPA Giardia inh 0.4% and SARS PLpro yeast-2 inactive.
O=C(NCCCCCCNC(=O)ON=C1CCCCC1)ON=C1CCCCC1 was read as FBPA Giardia inh 0.9%.
Screening O=C1C=CC(=O)N1Nc1ccc(Br)cc1 returned AmpC inh no detg 5.2%, AmpC inh detg -14.2%, SARS PLpro yeast-1 inconclusive, FBPA Giardia inh 4.7% and SARS PLpro yeast-2 inactive.
Cc1sc2nc(CSCC(=O)N(C)c3ccccc3)[nH]c(=O)c2c1C was read as AmpC inh no detg 0.8%, AmpC inh detg -11.7%, SARS PLpro yeast-1 inconclusive, FBPA Giardia inh -7.2% and SARS PLpro yeast-2 inactive.
Cc1cccc(C)c1NC(=O)Cn1c(=O)c(N2CCCCC2)c(N)n(C)c1=O was read as AmpC inh no detg -13.3%, SARS PLpro yeast-1 11.2µM* and SARS PLpro yeast-2 inactive.
Screening C/C(=N\NC(=O)c1cc(-c2cccnc2)nc2ccccc12)c1ccc(O)cc1O returned AmpC inh no detg -10.6%, AmpC inh detg -4.2%, SARS PLpro yeast-1 inconclusive, FBPA Giardia inh -12.7% and SARS PLpro yeast-2 inactive.
`O=C(N/N=C/c1ccc(-n2ccnc2)cc1)c1cccs1` gave AmpC inh no detg -33.6%, AmpC inh detg 6.3%, SARS PLpro yeast-1 inconclusive, FBPA Giardia inh 14.1% and SARS PLpro yeast-2 inactive.
ClCc1nnc(-c2cc3c(s2)CCCC3)o1 was read as AmpC inh no detg -26.7%, AmpC inh detg 7.9%, SARS PLpro yeast-1 inconclusive, FBPA Giardia inh -2.2% and SARS PLpro yeast-2 inactive.
CCOC(=O)c1c(C)[nH]c(O)c1C=Nc1ccccc1 was read as AmpC inh no detg -2.3%, AmpC inh detg 1.9%, SARS PLpro yeast-1 4.7% and FBPA Giardia inh -15.4%.
Screening CCCCN(C)Cc1c(C)[nH]c2ccc(OCC)cc2c1=O returned AmpC inh no detg -8.6%, AmpC inh detg inconclusive, SARS PLpro yeast-1 inconclusive, FBPA Giardia inh 2.2% and SARS PLpro yeast-2 inactive.
Screening Cc1cccc(C)c1NC(=O)CN(C)C(=O)c1ccccc1SCC(=O)N1CCCC1 returned AmpC inh no detg -2.1%, AmpC inh detg 5.6%, SARS PLpro yeast-1 14.1µM* and SARS PLpro yeast-2 inactive.
C/C(CCN1CCCCc2nc(C)c(C)cc21)=N\O[C@@H](C)c1cc(-c2c(C)cc(C)cc2C)no1 was read as FBPA Giardia inh -0.6%[12.9 µM].
For CCCc1ccc(S(=O)(=O)N2CCN(Cc3ccco3)CC2)cc1 the results were AmpC inh no detg -8.5%, AmpC inh detg -8.1%, SARS PLpro yeast-1 16.8% and FBPA Giardia inh 1.5%.
`CCc1cc(=O)oc2cc(C)c(CN3CCCC(C)C3)c(O)c12` (configuration not stated) gave AmpC inh no detg -58.1%, AmpC inh detg -10.1%, SARS PLpro yeast-1 2.6% and FBPA Giardia inh -22.9%.
For Cn1cccc1/C=N/NC(N)=S the results were AmpC inh no detg -13.4%, AmpC inh detg -4.0%, SARS PLpro yeast-1 10µM*, FBPA Giardia inh inconclusive and SARS PLpro yeast-2 active.
Cc1ccccc1C(=O)NC(=S)Nc1ccccc1[N+](=O)[O-] was read as AmpC inh no detg -2.7%[2.29 µM], AmpC inh detg -7.5%, SARS PLpro yeast-1 -1.2% and FBPA Giardia inh -28.3%.
Screening Cc1nc(NC(=O)c2ccccc2)sc1-c1csc(Nc2ccc(Cl)cc2)n1 returned AmpC inh no detg 31.3%, AmpC inh detg inconclusive, SARS PLpro yeast-1 -9.2% and FBPA Giardia inh -1.8%.
CN1C(=O)SC(Nc2cccc3ccccc23)C1=O (configuration not stated) was read as AmpC inh no detg -26.3%, AmpC inh detg 2.3%, SARS PLpro yeast-1 12.6µM*, FBPA Giardia inh -2.3% and SARS PLpro yeast-2 inactive.
COc1cc2[nH]c3c(=O)n(CCN4CCCCC4)cnc3c2cc1OC was read as AmpC inh no detg -30.8%, AmpC inh detg -19.2%, SARS PLpro yeast-1 inconclusive, FBPA Giardia inh -10.5% and SARS PLpro yeast-2 inactive.
Screening CCc1cccc2c(C(=O)CSc3nncn3-c3ccc(OC)cc3)c[nH]c12 returned AmpC inh no detg -2.7%, AmpC inh detg -12.8%, SARS PLpro yeast-1 -0.6% and FBPA Giardia inh 1.5%.
Screening CCOC(=O)c1ccc(-n2c(O)c(/C=N/NC(=O)C3COc4ccccc4O3)c3ccccc3c2=O)cc1 (configuration not stated) returned AmpC inh no detg -32.6%, AmpC inh detg -5.9%, SARS PLpro yeast-1 4.47µM*, FBPA Giardia inh inconclusive and SARS PLpro yeast-2 inactive.

Source: PubChem BioAssay (National Center for Advancing Translational Sciences (NCATS))
